# RAD54 inh: RAD54 (human) branch migration inhibition; Q92698; RAD54 Holliday junction branch migration, FAM/BHQ fluorescence; inhibition, % at 10.4 µM; hit rate 0.14% among 360,000;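 active = mean normalized replicate activity at least 40 and at least half of replicates scoring 40 or more; inconclusive = only one of the two criteria met; inactive = mean below 40 and under half of replicates reaching 40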;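 also: 0% = median of neutral control wells and 100% = median of positive control wells; inhibitors cause a drop in the FAM fluorescence signal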
# Target sequence (Q92698 whole entry, looked up): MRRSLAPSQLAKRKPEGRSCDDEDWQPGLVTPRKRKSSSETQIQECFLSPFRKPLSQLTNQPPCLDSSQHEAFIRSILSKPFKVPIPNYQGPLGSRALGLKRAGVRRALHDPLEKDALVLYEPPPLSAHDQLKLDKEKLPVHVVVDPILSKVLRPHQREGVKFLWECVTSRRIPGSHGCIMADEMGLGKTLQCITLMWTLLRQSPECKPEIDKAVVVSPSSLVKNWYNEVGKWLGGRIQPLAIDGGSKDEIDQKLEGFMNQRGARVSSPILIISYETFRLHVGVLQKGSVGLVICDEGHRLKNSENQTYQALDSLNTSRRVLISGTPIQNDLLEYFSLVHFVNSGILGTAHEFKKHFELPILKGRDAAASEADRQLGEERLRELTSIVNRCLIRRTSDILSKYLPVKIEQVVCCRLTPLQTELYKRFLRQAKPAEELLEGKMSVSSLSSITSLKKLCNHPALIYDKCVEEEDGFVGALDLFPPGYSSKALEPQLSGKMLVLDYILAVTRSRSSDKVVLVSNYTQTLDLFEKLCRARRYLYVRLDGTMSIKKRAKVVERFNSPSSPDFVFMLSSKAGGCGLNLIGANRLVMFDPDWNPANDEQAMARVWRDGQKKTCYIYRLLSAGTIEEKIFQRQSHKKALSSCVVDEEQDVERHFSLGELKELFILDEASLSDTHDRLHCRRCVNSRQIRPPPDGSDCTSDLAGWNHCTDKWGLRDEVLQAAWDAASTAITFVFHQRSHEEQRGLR
# N-glyco inh: N-linked glycosylation inhibition; D54 ERlucT glycosylation luciferase reporter, 24 h; percent of 100 nM tunicamycin response; reporter increase, % at 12.5 µM; hit rate 0.23% among 360,000; AID 588692;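 active = mean luciferase reporter signal, scaled so untreated is 0 and the glycosylation-blocking control 100, at or above a set limit in every replicate; inconclusive = mean reaches the limit but not every replicate does; inactive = mean below the limit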;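 also: luciferase carries N-glycosylation sites so blocking glycosylation raises the light; 0% = median of neutral control wells and 100% = median of 100 nM tunicamycin wells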
# AF4-AF9 inh: blocks AF4 peptide binding to human AF9; inhibition, % at 10 µM; hit rate 0.47% among 350,000; AlphaScreen, biotin-AF4 peptide binding to FLAG-AF9; AID 651704; P42568;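 active = every replicate reaching a set inhibition limit, whatever the replicate mean, cut at about 25% in these data; inconclusive = mean inhibition reaches that limit but some replicates miss it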;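 also: 0% = plate neutral control median and 100% = total signal loss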
# RAD52 inh: RAD52 (human) annealing inhibition | P43351 | recombinant RAD52 DNA annealing, FRET fluorescence | inhibition, % at 18.7 µM | hit rate 0.46% among 360,000;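 active = every replicate showing at least 50% inhibition; inconclusive = mean inhibition at least 50% but not in every replicate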
# Casp6 inh: caspase-6 (human) enzyme inhibition; purified caspase-6, Z-VEID-R110 cleavage fluorescence; hit rate 0.53% among 350,000; inhibition, % at 12.5 µM; P55212;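 active = mean inhibition across replicates at least about 35%, with every replicate also reaching that limit, limit read from the data; inconclusive = only one of the two criteria met; inactive = neither criterion met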;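 also: 0% = median of neutral control wells and 100% = no fluorescence left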
# The depositor's hits bear a star; ? = inconclusive; nt = no result given; ! = not active in a repeat. An excerpt weighted towards active compounds, which were near 1.2% of everything screened.
SMILES,RAD54 inh,N-glyco inh,AF4-AF9 inh,RAD52 inh,Casp6 inh
CC(=O)Nc1ccc(S(=O)(=O)/N=C2\C(=O)c3ccccc3C([O-])=C2n2cc[n+](-c3ccccn3)c2)cc1,3,6,5,-9,68*
CO[C@@H]1CN(C)C(=O)c2ccc(NC(=O)C3CCC3)cc2OC[C@@H](C)N(Cc2ccccn2)C[C@H]1C,nt,nt,-4,-1,1
COc1ccccc1N1CCN(C(=O)C(C)CS(=O)(=O)c2ccc3c(c2)NC(=O)CS3)CC1 (centres undefined),-7,-1,-29,3,68*
CC(C)NC(=O)N(C)C[C@H]1Oc2ccc(NS(C)(=O)=O)cc2CC(=O)N([C@H](C)CO)C[C@H]1C,9,nt,-3,5,3
CCCNC(=O)Nc1ccc2c(c1)OC[C@@H](C)N(C(=O)c1ccccc1F)C[C@@H](C)[C@@H](OC)CN(C)C2=O,1,nt,-3,16,0
COc1cccc(-c2nn(C)c3sc(C(=O)NCc4ccco4)cc23)c1,11,19,nt,nt,nt
COc1ccc2c3c(n(C)c2c1)[C@@H](CO)N(C(=O)NC(C)C)CC31CCN(C(=O)NC(C)C)CC1,nt,nt,-2,0,0
Cc1ccc(S(=O)(=O)N2C[C@H](O)COC[C@@H]3O[C@H](CC(=O)NCC4CCCCC4)CC[C@H]32)cc1,3,nt,11,54*,1
C[C@H](NC(=O)C[C@@H]1C[C@@H]2c3cc(NC(=O)CC4CC4)ccc3O[C@@H]2[C@H](CO)O1)c1ccccc1,-3,nt,0,-2,-1
CCN(C(=O)COC(=O)CNC(=O)c1ccc2ccccc2c1)C1CCS(=O)(=O)C1 (centres undefined),nt,1,-2,-7,47*
Cc1cccc(-c2ccc([C@@H]3[C@H](CO)N4C(=O)CN(C(=O)c5cccnc5)C[C@@H]34)cc2)c1,nt,nt,12,-20,-1
COc1ccc(-c2csc(=NCCO)n2-c2ccccc2)cc1,-1,-3,33*,-17,-3
CN(C)C(=O)c1cccc(-c2ccc3c(c2)[C@H]2[C@H](CCN2C(=O)c2ccc4c(c2)OCO4)[C@@H](CO)N3)c1,2,nt,nt,nt,nt
CC(C)(C)c1ccc(C(=O)NCCC(=O)NC2=NCCS2)cc1,-7,3,29*,-8,-2
Cc1noc(C)c1S(=O)(=O)N(C)C[C@@H]1Oc2ccc(NS(=O)(=O)c3cccs3)cc2CC(=O)N([C@@H](C)CO)C[C@H]1C,1,nt,26*,-6,nt
CN(C)CCCN(C(=O)COc1ccccc1)c1nc2ccc(F)cc2s1,nt,0,16,13,1
Clc1ccc(C2=Nn3c(nnc3-c3cc(-c4ccccc4)n[nH]3)SC2)cc1,8,?,nt,nt,nt
C[C@@H]1CCCCO[C@H](CN(C)Cc2ccc3c(c2)OCO3)[C@H](C)CN([C@@H](C)CO)C(=O)c2cc(NC(=O)Nc3ccc4c(c3)OCO4)ccc2O1,3,nt,27*,37,2
C[C@H]1CN([C@@H](C)CO)C(=O)c2cc(NC(=O)CCCN(C)C)ccc2O[C@H]1CN(C)Cc1ccc(Oc2ccccc2)cc1,0,nt,?,16,-42
Cc1cc(NC(=O)C23CC4CC(C2)CC(n2cnc([N+](=O)[O-])n2)(C4)C3)no1,1,4,-1,-7,47*
Cc1ccc(S(=O)(=O)N(C)C[C@@H]2OCCCC[C@H](C)Oc3ccc(NC(=O)NC4CCCCC4)cc3C(=O)N([C@@H](C)CO)C[C@H]2C)cc1,-3,nt,26*,1,0
O=C(/C=C/c1cn(-c2ccccc2)nc1-c1cccnc1)c1ccco1,nt,32*,8,-14,4
O=C1CS/C(=N\N=C\c2ccco2)N1c1ccccc1,nt,2,6,-24,57*
CC(=O)c1ccc(S(=O)(=O)Nc2c(C)nn(C)c2C)cc1,nt,2,-6,-9,43*
CC(C)NC(=O)Nc1cccc2c1O[C@@H](CN(C)Cc1ccc3c(c1)OCO3)[C@@H](C)CN([C@@H](C)CO)C2=O,nt,nt,2,0,6
O=C(c1ccccn1)N1C[C@@H]2N[C@H](C1)C2c1ccc(-c2ccccc2F)cc1 (some centres undefined),nt,nt,-1,-3,3
COc1cccc2c(=O)n(CC(=O)Nc3ccccc3)ccc12,9,3,48*,-12,5
CC(C)c1cn([C@H]2C[C@@H]3O[C@@H](CO)CC[C@@H]3O[C@@H]2CCc2ccc(C#CC3CCCCC3)cc2)nn1,nt,nt,4,-13,1
O=C(/C=C/c1ccc(O)c(O)c1)c1ccccc1O,0,6,6,-48,19

# Assay outcomes as filed in PubChem.
